# Source: PubChem BioAssay AID686978 (National Center for Advancing Translational Sciences (NCATS), 2013)
# Screen size: about 420,000 compounds; about 64,000 (15%) were called active. Inconclusive results (about 27%) are left out. A selection follows. A number with no mark means an inactive call. The call rests on the fitted dose curve; in most records, active means well fitted inhibition curve with a large enough effect; inconclusive means small, poorly fitted or top-dose-only effect; inactive means flat fitted curve, though single readings scatter.
# Assay: qHTS for Inhibitors of human tyrosyl-DNA phosphodiesterase 1 (TDP1): qHTS in cells in absence of CPT; further: nearly all actives have a fitted effect of over 55% in size
# Settings: DT40 Tdp1-/- hTDP1 cells, no CPT, ATP luminescence, 48 h; activity change, negative = growth inhibition: at 46.2 µM (top of the series)
# Description: Human tyrosyl-DNA phosphodiesterase 1 (TDP1) is a novel repair gene, and we propose to use it as a new target for anticancer drug development. TDP1 is not an essential protein, but under treatment with topoisomerase I poison (camptothecin: CPT), TDP1 works as a critical factor for cell survival. To directly identify novel TDP1 inhibitors active in a cellular environment, we have knocked-out the Tdp1 gene in chicken DT40 cells (Tdp1-/-) and generated a complemented counterpart cells that contains a stable transfection of the human TDP1 gene (Tdp1-/-;hTDP1 cells). For the primary screen, Tdp1-/-;hTDP1 cells will be exposed to small molecules in the presence or absence of CPT, and their growth kinetics will be evaluated after 48 hours by measuring ATP activity. […] The hit compounds will then be evaluated in the presence or absence of CPT using Tdp1-/- cells. […] In tertiary assays, biochemical gel-based assays will be used to assess whether the hit compounds specifically target TDP1.
# To this end, we have screened this cell line against the MLSMR in two primary screens. In one screen we add CPT and in the other we screen in the absence of CPT; this AID represents the screen where CPT was absent.
# NIH Chemical Genomics Center [NCGC]
# NIH Molecular Libraries Probe Centers Network [MLPCN]
# Assay Submitter (PI): Yves Pommier, NCI
# DT40-hTDP1 cells without 20 nM Camptothecin (add 20 microL of DMSO in 1 L of cell culture medium) were dispensed at 400 cells/5microL/well in tissue culture treated 1536-well white wall/solid bottom assay plates (Greiner Bio-One North America, NC, U.S.A.) using a Multidrop Combi 8 channel dispenser (Thermo Fisher, Waltham, MA, USA). 23 nL compounds and controls were transferred using the pin tool (Kalypsys, San Diego, CA, USA) to the assay plates. The assay plates were then incubated at 37 masculineC for a minimum 48 hr. Three microL of Cell Titer Glo solution was added to the plates and incubated at RT in dark for 30 min. Luminescence was read using ViewLux (Perkin Elmer) with 1 sec exposure slow speed, high gain and 2x binning.
# On the % scale 0 is the no-effect control and ±100 the full control effect; potency means the concentration at half of the fitted maximal effect.
Structure (SMILES),"activity change, negative = growth inhibition [%]",Potency
COc1cccc(-c2ccc3c(c2)S(=O)(=O)c2cccc(C(=O)O)c2C3=O)c1OC,3.86,
Cc1[nH]n(-c2ccc([N+](=O)[O-])cc2)c(=O)c1C=NCCN1CCN(C(=O)c2ccccc2F)CC1,,14.6 µM (active)
COc1ccc(S(=O)(=O)N2CCN(C(=S)NCC3CCCO3)CC2)cc1OC (stereo not given),1.23,
CCCC(=O)Nc1cc(OCC)c(NC(=O)NC2CCCCC2)cc1OCC,-4.1,
CCOc1ccc(S(=O)(=O)Nc2ccc(S(=O)(=O)Nc3cc(OC)ccc3OC)cc2)cc1,-2.25,
Cc1noc(C)c1C(=O)NCCc1ccc(S(N)(=O)=O)cc1,7.32,
CCc1c(C)c2c(C)[nH]nc2oc1=O,-25,
CSc1ccc(S(=O)(=O)N2CCC(C(=O)NCc3ccncc3)CC2)cc1,-13.1,
O=C(CSc1cccc2cccnc12)N/N=C/c1cccnc1,,4.11 µM (active)
CCc1ccc(OCC(O)CN2CCN(CCO)CC2)cc1 (stereo not given),5.07,
CC(C#N)OC(=O)c1cccnc1SCC(=O)Nc1ccc2c(c1)OCO2 (stereo not given),-14.2,
Cc1cccc(NC(=O)CN2C(=O)CNC2=O)c1,-8.76,
CCOC(=O)c1cccc(NC(=O)CCOc2ccccc2)c1,-11.2,
CN(C)c1cc[n+](Cc2ccccc2)cc1,,0.411 µM (active)
CSc1nnc2c(n1)OC(c1cn(C)c3ccccc13)N(C(C)=O)c1ccccc1-2 (stereo not given),-3.8,
Cc1cc(F)ccc1NC(=S)NCCc1ccccc1,-10.9,
O=C(OCCOCn1cc(Br)c(=O)[nH]c1=O)c1ccccc1,-9.32,
Cc1cc(C)cc(NC(=O)CN2C(=O)c3ccccc3C2=O)c1,-10.3,
COc1ccc(NC2CC(=O)N(C)C2=O)cc1 (stereo not given),-6.54,
COc1ccc(-c2c(C)nn3c(N4CCC(C(=O)N5CCCCC5)CC4)cc(C)nc23)cc1OC,-17.1,
CC(C)(C)c1ccc(C(CC(=O)O)NS(=O)(=O)Cc2ccccc2)cc1 (stereo not given),12.1,
O=C(COC(=O)COc1cccc(F)c1)NCC1CCCCC1,0.989,
CCCCNC(=O)c1c[nH]c2ccc(S(=O)(=O)Nc3ccc(OCC)cc3)cc2c1=O,-6.94,
O=C(c1ccc(Cl)cc1)n1nc(-c2cccnc2)nc1NCc1ccc(F)cc1,-17.7,

Structure (SMILES),"activity change, negative = growth inhibition [%]",Potency
CCOc1ccccc1C1CC(c2cccc(NS(C)(=O)=O)c2)=NN1C(=O)c1ccccc1 (stereo not given),-12,
COc1ccc(C2(C)NC(=O)N(CC(=O)c3ccc4c(c3)OCO4)C2=O)cc1 (stereo not given),-20.5,
COc1ccc(S(=O)(=O)N2CCc3ccccc32)cc1C(=O)Nc1cc(S(C)(=O)=O)ccc1Cl,,4.61 µM (active)
O=S(=O)(c1ccccc1)N1CN(Cc2ccc(F)cc2)c2nc3ccccc3nc21,-29.9,
Brc1ccc2ncnc(NCc3cccnc3)c2c1,,20.6 µM (active)
Fc1ccc(Br)cc1/C=N/n1cnnc1,-11.2,
CCOC(=O)CN1CCC(c2ccccc2)CC1,-7.84,
S=C(Nc1ccc(Br)cc1Cl)NC1CCN(Cc2ccccc2)CC1,,7.31 µM (active)
OCCCC1CCCCN1Cc1nc(Cc2ccccc2Cl)no1 (stereo not given),10.4,
CCOC(=O)c1c(C)[nH]c(CCC(=O)NCCCN2CCN(c3cccc(Cl)c3)CC2)c1C,,16.4 µM (active)
CN(C)/N=C/c1cn(-c2ccccc2)nc1-c1cccnc1,-26.2,
COC(=O)[C@@H](Cc1ccccc1)NC(=O)NCCc1ccccc1,-19.1,
Cc1nc2scc(-c3cccs3)c2c(=O)n1N,-27.9,
NC(=S)c1ccc(C(N)=S)o1,-1.35,
CC(=O)c1nn(-c2ccc(C)cc2)cc1C(=O)c1cccc(Br)c1,-28.5,
Cc1ccc(NC(=O)CSc2nnc(CNC(=O)c3ccccc3F)o2)cc1Cl,6.65,
O=S(=O)(c1ccc(Sc2nnc3ccccn23)nc1)N1CCOCC1,-11.4,
CCN(CCCNC(=O)Cn1ncc2c([nH]c3ccccc32)c1=O)c1cccc(C)c1,-22.4,
COc1ccccc1C(=O)CSc1cccc[n+]1[O-],-0.265,
COc1ccccc1OCC(=O)O/N=C(\N)c1ccccn1,-2.18,
COc1ccc(S(=O)(=O)N2CCCCC2)cc1Br,-14.8,
Fc1cccc(Cl)c1COc1ccc(-c2nnco2)cc1,-11.1,
CCOC(=O)C(C)n1cnc2c(nnn2-c2ccc(F)cc2)c1=O (stereo not given),-10.3,
Cc1ccc(S(=O)(=O)N2CCOCC2)cc1C(=O)NC(=S)N(Cc1ccccc1)C(C)C,-7.61,

Structure (SMILES),"activity change, negative = growth inhibition [%]",Potency
Cc1noc(C)c1C(=O)N1CCOCC1,-9.18,
Cc1ccc(N2C(=O)CC(Sc3ncn[nH]3)C2=O)cc1 (stereo not given),,4.61 µM (active)
O=C(O)CSCc1ccc(C(=O)O)o1,11.8,
COC(=O)c1ccc(NCc2cc(O)ccc2O)cc1,,4.61 µM (active)
COC(=O)c1ccccc1NC(=O)c1ccc(COc2ccccc2Cl)o1,-23.7,
O=C(O)/C=C\C(=O)Nc1ccc(OCc2ccccc2)cc1,3.99,
Nc1c(C(=O)O)cnn1-c1ccccc1,-27.1,
O=C(c1ccco1)n1nc(-c2ccc(Cl)cc2)nc1NCc1ccccc1,,18.4 µM (active)
COc1ccc(N2CCN(C3CC(=O)N(c4ccc5c(c4)OCCO5)C3=O)CC2)cc1 (stereo not given),5.91,
COCCn1cnc2c1c(=O)n(Cc1ccc(Br)cc1)c(=O)n2Cc1ccccc1,-5.41,
O=C(O)C1CCN(c2ccc([N+](=O)[O-])cc2[N+](=O)[O-])CC1,-1.31,
CC1(C)CC(CNCCC(c2ccc(F)cc2)c2ccco2)CCO1 (stereo not given),,14.6 µM (active)
COC(=O)Nc1ncc(CN2C(=O)c3ccccc3C2=O)s1,,inactive
CN(C)N(C)C(=O)C(O)(c1ccccc1)c1ccccc1,-0.464,
COc1cccc(/C(C)=N/Nc2ncc(Cl)cc2Cl)c1,-17.6,
C=CCNC(=O)c1ccccc1NC(=O)c1ccc(Cl)c(S(=O)(=O)Nc2cccc(C)c2C)c1,,16.4 µM (active)
COc1ccc(C)cc1Nc1nc(-c2c(C)[nH]c3ccccc23)cs1,-22.6,
Cc1cc(C)cc(NC(=O)CCS(=O)(=O)c2cc3c4c(c2)CCN4C(=O)CC3)c1,-2.61,
CCOC(=O)c1nnn2c3ccccc3c(=O)n(C)c12,2.33,
Cc1nnc(NC(=O)c2ccc3nccnc3c2)s1,-30,
O=C(/C=C/Nc1ccccc1)c1cnc(-c2ccccc2)s1,-12,
OCCN1CCOCCOCCN(CCO)CCN(CCO)CC1,-4.43,
